Earlier results as cited in PubChem BioAssay AID977611.
The campaign covered roughly 3,900 compounds. About 3,900 (100%) were called active. No cut-off is given here; in the data, nearly all actives have Kd up to about 4200 µM. So high a share suggests a set chosen from earlier hits. This is one part of the list. Where a SMILES comes first, the peptide text is derived from it. Non-standard residues stand in square brackets, D forms with d. Residues, ends and D or L forms follow the SMILES beside them. Peptide text beside a SMILES is read from it. [ ]: non-standard residue; d: D form. Orn(CH(NH2)2) = NC(N)NCCC[C@H](N)C(=O)O

Assay: PubChem AID 977611
Settings: PDB protein-ligand complexes, literature Kd

H-QLAWFDTDL-OH
Kd (protein: Tax-interacting protein-1 (TIP-1), PDB entry 3diw): 0.19 µM (active)

CC[C@H](C)[C@H](NC(=O)[C@H](CC(=O)O)NC(=O)[C@H](Cc1c[nH]c2ccccc12)NC(=O)[C@H](Cc1ccccc1)NC(=O)[C@H](CCCCN)NC(=O)[C@H](CC(C)C)NC(=O)[C@@H](NC(=O)[C@H](Cc1ccccc1)NC(=O)[C@@H](N)CC(N)=O)[C@@H](C)O)C(=O)N[C@@H](Cc1ccccc1)C(=O)N[C@@H](CCCNC(N)N)C(=O)N[C@@H](CCCCN)C(=O)O (H-NFTLKFWDIF[Orn(CH(NH2)2)]K-OH)
Kd (protein: Chaperone surA-P1, PDB entry 2pv2): 1.23 µM (active)

H-NFTLKFWDIF-OH
Kd (protein: Chaperone surA(P2), PDB entry 2pv3): 5.57 µM (active)

NCc1cccc(-n2cccn2)c1
Kd (protein: CATIONIC TRYPSIN, PDB entry 4abe): 400 µM (active)

NCc1ccccc1-n1cccn1
Kd (protein: INTEGRASE, PDB entry 4ahv): 15000 µM (active)

NCc1cccc(-n2cccc2)c1
Kd (protein: CATIONIC TRYPSIN, PDB entry 4abd): 40 µM (active)

NCc1cccc(N2CCCC2)c1
Kd (protein: CATIONIC TRYPSIN, PDB entry 4abh): 71 µM (active)

O[P+](O)(O)O[C@@H]1C(OCc2ccccc2)[C@H](O[P+](O)(O)O)[C@@H](O[P+](O)(O)O)C(OCc2ccccc2)[C@H]1O[P+](O)(O)O (stereo partly specified)
Kd (protein: Inositol hexakisphosphate and diphosphoinositol-pentakisphosphate kinase 2 PPIP5K2, PDB entry 4nzo): 0.17 µM (active)

C[C@H]1O[C@H](O)[C@@H](O)[C@@H](O)[C@@H]1O
Kd (protein: Pyocin L1, PDB entry 4led): 5000 µM (active)

C[C@@H]1O[C@@H](O)[C@H](O)[C@H](O)[C@H]1O
Kd (protein: Putative rhamnosidase, PDB entry 3w5n): 135 µM (active)

O=S(=O)(Nc1nc2ccc(Cl)cc2s1)c1cc2ccccc2s1
Kd (protein: 3-phosphoinositide-dependent protein kinase 1 PDK1, PDB entry 4rqv): 9 µM (active)

H-DLLDSLGF-OH
Kd (protein: Chemotaxis protein cheY, PDB entry 2pmc): 64.7 µM (active)

H-SFGDGFADF-OH
Kd (protein: AP-2 complex subunit ?-2, PDB entry 2iv9): 46 µM (active)

H-DEEGGGEEDQDFDLSQLH-OH
Kd (protein: p120 catenin isoform 4A delta 1 (deletion, residues 613-643), PDB entry 3l6x): 40 µM (active)

CC(C)C[C@H](NC(=O)[C@@H](N)CC(=O)O)C(=O)N[C@@H](Cc1ccccc1)C(=O)O (H-Asp-Leu-Phe-OH)
Kd (protein: DNA polymerase III subunit beta, PDB entry 4k3m): 281 µM (active)

H-SGFSF-OH
Kd (protein: Ras GTPase-activating protein-binding protein 1, PDB entry 4fcm): 115 µM (active)

H-APPPRPPPPE-OH
Kd (protein: The first SH3 domain from CAP/Ponsin, SH3a, PDB entry 4lnp): 214 µM (active)

CC(C)C[C@H](NC(=O)[C@@H]1CCCN1C(=O)[C@@H]1CCCN1C(=O)[C@H](CC(C)C)NC(=O)[C@@H]1CCCN1C(=O)[C@H](CCCNC(N)N)NC(=O)[C@@H](N)CCCCN)C(=O)N1CCC[C@H]1C(=O)N[C@@H](CO)C(=O)O (H-K[Orn(CH(NH2)2)]PLPPLPS-OH)
Kd (protein: phosphatidylinositol 3-kinase (PI3K) SH3 domain, PDB entry 3i5r): 40 µM (active)

H-LAPPKPPLPE-OH
Kd (protein: The second SH3 domain from CAP/Ponsin, SH3b, PDB entry 4ln2): 248 µM (active)

CC(C)CCCCCCC(=O)N[C@H]1[C@H](Oc2c3cc4cc2Oc2ccc(cc2Cl)C[C@H]2NC(=O)[C@H](N)c5ccc(O)c(c5)Oc5cc(O)cc(c5)[C@H](NC2=O)C(=O)N[C@H]4C(=O)N[C@H]2C(=O)N[C@H](C(=O)N[C@H](C(=O)O)c4cc(O)cc(O)c4-c4cc2ccc4O)[C@H](O)c2ccc(cc2)O3)O[C@H](CO)[C@@H](O)[C@@H]1O
Kd (protein: Maltose-binding periplasmic protein, C-terminal fused by Cys-Lys-D-Ala-D-Ala, PDB entry 3vfj): 0.091 µM (active)

H-GSYGHLSIGT-OH
Kd (protein: Sufu, PDB entry 4kmd): 3.86 µM (active)
